Measured values reported in PubChem BioAssay AID623892 (Vanderbilt Specialized Chemistry Center, 2012).
Unmarked numbers belong to inactive results.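 The calls were made as follows: active = potentiator with a glutamate EC50 fold shift of at least 2, or antagonist at 0.5 or below; inactive = fold shift between 0.5 and 2.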

Biological target: Metabotropic glutamate receptor 8 (Rattus norvegicus) (UniProt P70579)
Assay: mGlu8 glutamate response modulation check – cell-based, rat, thallium flux, selectivity assay for mGlu4 lead optimization, profiling panel (AID 623892)
Details: HEK cells rat mGlu8, thallium flux, at 10 µM

Metabotropic glutamate receptor 8 (Rattus norvegicus), sequence (P70579 whole entry, looked up): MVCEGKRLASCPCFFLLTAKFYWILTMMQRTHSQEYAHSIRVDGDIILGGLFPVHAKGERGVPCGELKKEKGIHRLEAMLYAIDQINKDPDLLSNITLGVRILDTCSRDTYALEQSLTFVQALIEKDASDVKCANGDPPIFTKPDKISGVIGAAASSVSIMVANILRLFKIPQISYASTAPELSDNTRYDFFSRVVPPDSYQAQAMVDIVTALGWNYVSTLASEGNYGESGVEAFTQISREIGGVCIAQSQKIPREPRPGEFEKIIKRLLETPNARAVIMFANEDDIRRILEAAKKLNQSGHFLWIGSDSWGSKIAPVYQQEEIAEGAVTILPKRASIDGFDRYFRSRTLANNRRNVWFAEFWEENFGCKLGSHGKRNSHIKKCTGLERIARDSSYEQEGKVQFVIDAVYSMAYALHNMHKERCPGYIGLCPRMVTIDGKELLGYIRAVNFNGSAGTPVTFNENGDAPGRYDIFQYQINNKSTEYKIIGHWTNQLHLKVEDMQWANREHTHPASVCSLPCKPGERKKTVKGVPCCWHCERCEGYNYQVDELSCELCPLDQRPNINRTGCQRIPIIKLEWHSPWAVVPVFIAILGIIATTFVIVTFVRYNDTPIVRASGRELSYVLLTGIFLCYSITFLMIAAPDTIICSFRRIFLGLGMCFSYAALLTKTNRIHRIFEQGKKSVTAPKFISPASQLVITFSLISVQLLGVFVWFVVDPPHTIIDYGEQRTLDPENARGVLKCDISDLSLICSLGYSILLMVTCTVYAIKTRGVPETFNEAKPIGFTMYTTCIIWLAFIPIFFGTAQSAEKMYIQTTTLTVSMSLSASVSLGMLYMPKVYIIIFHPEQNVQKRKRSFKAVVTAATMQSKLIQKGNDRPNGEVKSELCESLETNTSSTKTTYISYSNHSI

SMILES: O=C(Nc1cccc(Cl)c1)c1ccccn1
- fold shift of glutamate EC50: 1.47
